# Only some compounds are listed: those with a hit (about 27% of all), similar ones and a draw of the others.
# CYP2C19 activ: human CYP2C19 activators, primary screen, biochemical, luminescence | 96,000 tested, under 10 active | Cytochrome P450 2C19 (Homo sapiens), P33261 | recombinant CYP2C19, luciferin-H EGE luminescence; active compounds read high; 0 = fully inhibited enzyme, 1 = untreated enzyme | activation factor at 5 µM | AID 1025, 2008;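 active = activation factor of at least 2 at 5 µM in the primary screen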;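 also: 0 = wells with 2.5 mM tranylcypromine and 1 = vehicle-only wells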
# CYP2C9 act: human CYP2C9 activators, primary screen, biochemical, luminescence | AID 1024, 2008 | Cytochrome P450 2C9 (Homo sapiens), P11712 | recombinant CYP2C9, luciferin-H conversion; active compounds read high; factor 1 = untreated enzyme, 0 = blocked | actives 1.4% (n = 96,000) | activation factor at 5 µM;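 active = activation factor of 2 or more for CYP2C9 at a 5 µM dose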;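 also: 0 = sulfaphenazole-blocked wells and 1 = vehicle-only wells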
# Target sequence (P11712 whole entry, looked up): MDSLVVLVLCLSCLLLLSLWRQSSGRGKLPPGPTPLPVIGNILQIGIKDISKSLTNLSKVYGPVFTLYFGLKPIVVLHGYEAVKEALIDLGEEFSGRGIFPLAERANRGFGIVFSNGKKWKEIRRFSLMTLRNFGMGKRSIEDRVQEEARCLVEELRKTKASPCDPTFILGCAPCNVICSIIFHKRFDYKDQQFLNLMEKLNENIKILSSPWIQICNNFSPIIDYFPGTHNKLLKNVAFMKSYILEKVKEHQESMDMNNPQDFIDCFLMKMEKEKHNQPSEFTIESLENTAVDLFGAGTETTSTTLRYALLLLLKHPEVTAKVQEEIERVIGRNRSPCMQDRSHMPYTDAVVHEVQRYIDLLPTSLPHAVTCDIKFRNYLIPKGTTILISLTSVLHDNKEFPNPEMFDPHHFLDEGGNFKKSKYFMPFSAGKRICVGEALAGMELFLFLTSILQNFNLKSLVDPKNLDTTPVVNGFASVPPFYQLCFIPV
# CYP2C9 inhib: blockers of cytochrome P450 2C9 activity – biochemical, luminescence, ADME assay, primary screen | inhibition, % at 5 µM | actives 20% (n = 96,000) | P11712 | CYP2C9 Supersomes, luciferin-H conversion;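 active = blocking of liver enzyme CYP2C9 beyond about 50% at 5 µM, limit read from the data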
# EphB4 ephrin blk: EphB4-ephrin-B2 interaction antagonists, primary screen, biochemical, TNYL-RAW peptide probe, fluorescence polarization; EphB4 LBD / TNYL-RAW-Alexa532 peptide; inhibition, % at 7 µM; actives 0.15% (n = 97,000); AID 720, 2007;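 active = inhibition above the screen-wide mean inhibition plus 3 SD, cut at about 15% in these data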;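 also: 0% = DMSO wells and 100% = excess unlabeled TNYL-RAW peptide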
# CYP2C19 inhib: blockers of cytochrome P450 2C19 activity – biochemical, luminescence, ADME assay, primary screen | actives 21% (n = 96,000) | inhibition, % at 5 µM | CYP2C19 Supersomes, luciferin-H EGE luminescence, 30 min;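 active = CYP2C19 inhibition above a set limit at 5 µM in the primary screen, cut at about 50% in these data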;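 also: plate controls were negative control wells for no effect and 2.5 mM tranylcypromine positive control for full effect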
# * marks the source's active call; other numbers are inactive results; x = not tested or not shown.
SMILES,CYP2C19 activ,CYP2C9 act,CYP2C9 inhib,EphB4 ephrin blk,CYP2C19 inhib
O=S(=O)(c1ccc2c(c1)nc1n2CCC1)N1CCOCC1,x,x,x,-4.3,x
CCOC(=O)C(=CNc1cc(C)nn1-c1ccc(Cl)cc1)C(=O)OCC,0.3,0.2,77.2*,13.5,71.2*
CCc1nccn1S(=O)(=O)c1ccc2ccccc2c1,0.8,1.7,-72.5,x,24.9
COCc1nnc(NS(=O)(=O)c2ccc(Br)cc2)s1,1.1,0.4,57.4*,3.2,-12.9
c1ccc2sc(NC3=NCN(C4CCCCC4)CN3)nc2c1,1.1,1.1,-8.6,9.8,-10.4
C(=N\n1cnnc1)/c1cccc(OCCOc2ccccc2)c1,0.2,0.8,20.8,-5.1,80.1*
COC(=O)C1=C(C)NC(C)=C(C(=O)OC)C1c1ccc(OC(=O)c2ccco2)cc1,0.9,0.4,56.7*,6.3,12.2
Cc1ccc(OCC(O)CN2C(=O)NC(C)(C)C2=O)cc1C (stereo unspecified),0.2,0.7,29.1,-2.8,84.0*
O=c1oc2ccccc2n1CSC1=NCCS1,0.1,0.6,44.9,3.7,88.2*
Cc1ccc(NC(=O)CCn2c(=O)oc3ccccc32)cc1,0.8,0.9,9.1,1.0,25.0
COC(=O)c1cn(CC(=O)NCc2ccco2)c2ccccc12,0.1,0.7,29.9,4.6,91.8*
COc1ccccc1C(=O)N1CCN(c2cccc(C(F)(F)F)c2)CC1,0.1,0.3,68.2*,-4.5,92.4*
CCn1c(=O)n(CC(=O)N2CCN(c3ccccc3F)CC2)c(=O)c2ccccc21,0.9,0.8,24.7,2.1,13.0
O=C(CCNS(=O)(=O)c1cccc2nsnc12)Nc1ccc2c(c1)OCCO2,0.9,0.6,36.8,-1.1,10.4
CCc1ccc2c(COn3nnc4ccc(S(=O)(=O)N(C)C)cc43)cc(=O)oc2c1,0.7,0.7,26.3,3.6,26.3
COc1ccc2c(c1OC)CN(C)CCc1cc3c(cc1C(O)C2)OCO3 (stereo unspecified),0.2,1.2,-22.7,-4.4,79.5*
O=C(c1cn(-c2ccccc2)nc1-c1cccs1)N1CCOCC1,0.9,0.6,37.6,6.3,14.8
COc1ccc(N(C)C(=O)CCC(=O)Nc2ccc3nc(N4CCOCC4)cc(C)c3c2)c(OC)c1,0.8,0.7,30.5,-3.2,24.4
Cc1cccc(C)c1OCC(=O)Nc1ncn[nH]1,0.4,1,1.2,-9.2,62.8*
CCCOCC1CC2(CC(C)(c3csc(N)n3)OC2=O)C(=O)O1 (stereo unspecified),x,x,x,2.5,x
Cn1c(SCC(=O)c2cc3ccccc3o2)nnc1-c1ccccc1,0.2,0.3,68.2*,-0.7,83.8*
Cn1cccc1-c1nc2ccc(NC(=O)c3ccc([N+](=O)[O-])cc3)cc2[nH]1,1,0.9,8.4,0.3,1.4
Cc1ccc(NCCC(=O)c2ccc(Cl)cc2)cc1,0.2,0.7,27.8,-5.5,83.1*
CCCCCn1c(SCC2CCCO2)nc2cc(C(=O)N3CCC(C(N)=O)CC3)ccc2c1=O (stereo unspecified),0.6,0.5,53.4*,-7.2,38.6
O=C(Nc1ccc2nc(C3CC3)n(Cc3ccc(F)cc3)c(=O)c2c1)c1ccco1,0.4,0.3,67.3*,-8.7,55.8*
SMILES,CYP2C19 activ,CYP2C9 act,CYP2C9 inhib,EphB4 ephrin blk,CYP2C19 inhib
CC1=C(C(=O)OCc2ccccc2)C(c2ccsc2)C(C#N)=C(N)O1 (stereo unspecified),x,x,x,-4.9,x
O=C(CSCc1ccccc1Cl)NN1C(=O)c2ccccc2C1=O,0.5,0.5,51.0*,-2.2,49.0
CCC(=O)N=C1SC2CS(=O)(=O)CC2N1c1cccc(OC)c1 (stereo unspecified),0.9,0.9,6.7,-13.3,6.8
COCCn1c(SCC(=O)NC(=O)NC(C)(C)C)nc2ccccc21,0.4,0.7,26.8,-1.6,56.7*
CCCCCCOc1ccc(N2C(=O)CC(NCCc3ccc(S(N)(=O)=O)cc3)C2=O)cc1 (stereo unspecified),1,1,-4.3,-0.4,4.1
CCOC(=O)c1ccc(NC(=O)CSc2nnc(COc3ccccc3OC)n2CC)cc1,0.7,1,-0.8,2.4,26.9
O=C(CC1(O)C(=O)N(Cc2ccccc2)c2ccccc21)c1ccncc1 (stereo unspecified),0,0.3,66.5*,1.9,95.5*
CCOc1ccc(NC(=O)CSc2nnc(-c3ccccn3)n2N)cc1,0.9,0.6,38.5,-3.5,10.0
Cc1sc2c(c1C)CN(C1CC(C)(C)NC(C)(C)C1)CN2C(=O)c1ccco1,1,1,3.2,1.0,4.8
CCOc1cc(CNC(C)C)c(Cl)cc1OCC(=O)NCCc1ccccc1,0.2,0.7,33.1,0.0,76.7*
COc1ccc(-c2cc(C(=O)NC3CCCC3)no2)cc1OC,1,1.5,-49.9,-2.0,-3.9
O=C(N/N=C/c1cc2ccccc2nc1Cl)/C(=C/c1cccs1)NC(=O)c1ccccc1,0.2,0.6,43.1,5.3,80.5*
O=C(Nc1ccccc1C(=O)O)c1cncc(Br)c1,1.1,0.4,60.3*,3.1,-13.4
COc1cc(OC)c(C2N(c3ccccn3)C(=O)C3CCCN32)cc1OC (stereo unspecified),1.1,1.1,-5.1,-7.3,-7.7
O=C(N1CCOCC1)N1c2ccccc2Sc2ccccc21,0.4,0.8,19.0,-7.9,55.4*
CCOc1ccc(S(=O)(=O)N(CC(=O)N/N=C/c2cccs2)c2ccc(C)cc2)cc1,0.5,0.9,7.2,3.2,52.6*
O=C(NCc1ccco1)C1CCN(S(=O)(=O)c2ccc(-n3cnnn3)cc2)CC1,0.9,0.9,11.8,-7.3,13.7
COc1ccc(-c2nc(Cc3ccc(Cl)cc3)no2)cc1OC,1.1,0.6,38.2,-8.7,-12.3
O=[N+]([O-])C1=C(Nc2cccc3ccccc23)CS(=O)(=O)C1,0.6,0.8,23.8,1.2,42.7
N#Cc1cc2c(nc1SCC(O)CS(=O)(=O)Cc1ccccc1)CCCC2 (stereo unspecified),0.8,0.4,58.4*,-3.8,22.0
Cc1noc(C)c1CSc1nnc2scc(-c3ccc(Cl)cc3)n12,0.9,1.1,-10.6,-3.3,8.4
Cc1cc(=O)oc2ccc(OCC(=O)N3CCc4ccccc43)cc12,0.8,0.3,72.2*,-0.4,15.3
Cc1ccc2c(SCC(=O)NCc3ccco3)nc(-c3ccc(F)cc3)nc2c1,0.7,0.1,89.4*,-8.8,28.3

# Screens (PubChem BioAssay)
